Many of the other results were omitted from the sample, so hits are more common in it than they were.
Giardia FBPA inh-1: Giardia lamblia aldolase inhibition. A8B2U2. purified Giardia FBPA. Potency, µM (highest dose often 59.6 µM), for the others: top-dose activity, negative = inhibition, usual class: inhibitors. 0.71% of 290,000 active. AID 2451; further: nearly all actives have a fitted effect of over 55% in size
Target sequence (A8B2U2 whole entry, looked up): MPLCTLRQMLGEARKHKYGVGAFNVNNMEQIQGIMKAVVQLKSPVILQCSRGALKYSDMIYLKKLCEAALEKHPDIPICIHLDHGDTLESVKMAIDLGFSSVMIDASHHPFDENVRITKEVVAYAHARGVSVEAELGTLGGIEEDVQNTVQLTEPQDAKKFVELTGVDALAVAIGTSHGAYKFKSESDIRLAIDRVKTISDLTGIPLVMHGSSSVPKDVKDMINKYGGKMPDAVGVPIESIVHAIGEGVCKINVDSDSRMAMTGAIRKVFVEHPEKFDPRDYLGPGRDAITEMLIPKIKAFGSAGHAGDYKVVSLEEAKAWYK
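40 nM FBPA preincubated 10 min at RT with compound (up to 57.5 uM final), then substrate plus GAPDH/TPI/NAD/arsenate coupling and diaphorase/resazurin added. Fluorescence read after 20 min at RT, 525/598 nm.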
Cruzain noTriton: cruzain (T. cruzi) inhibition without detergent. purified cruzain, Z-FR-AMC fluorescence, no detergent. Potency, µM, for inactives: max response, negative = inhibition, hits mostly inhibitors. P25779. 2.3% of 200,000 active;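 further: plate controls were enzyme without inhibitor for no effect and buffer without enzyme for full effect; nearly all actives have a fitted effect of over 40% in size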
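Purified cruzain at 1.5 nM, pre-incubated 15 min with compound at room temperature in 100 mM sodium acetate pH 5.5, 5 mM DTT, 0.00005% Triton X-100. Reaction started with 2 uM Z-FR-AMC; AMC fluorescence increase over 60 s gives rate.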
Cruzain inh Det: cruzain (T. cruzi) inhibition with detergent; 0.43% of 200,000 active; P25779; Potency, µM, for inactives: max response, negative = inhibition, actives largely listed as inhibitors; purified cruzain, Z-FR-AMC fluorescence, 0.01% Triton;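 further: plate controls were neutral wells for no effect and buffer without enzyme for full effect; nearly all actives have a fitted effect of over 40% in size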
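Detergent-containing run (0.01% Triton X-100) in acetate buffer pH 5.5 with 5 mM DTT: enzyme at 1.5 nM final, 15 min compound preincubation at room temperature, then 2 uM Z-FR-AMC substrate. Activity taken as 60 s fluorescence increase at 360/450 nm.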
Giardia growth: inhibitors of Giardia lamblia growth; shares compounds with Giardia FBPA inh-1; Giardia lamblia trophozoite growth inhibition; Potency, µM (top dose mostly 57.5 µM), for inactives: at the top dose activity change, negative = inhibition, usual class: inhibitors; 5% of 1,500 active; AID 2785;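 further: trophozoites exposed to compound for 48 h at 37 °C; nearly all actives have a fitted effect of over 70% in size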
Mammalian tox: toxic to mammalian cells in Giardia aldolase counter-screen; shares compounds with Giardia FBPA inh-1; mammalian cell viability counter-screen, qHTS; Potency, µM (doses to about 57.5 µM), for the others: at the highest dose viability change, negative = toxicity, actives largely listed as inhibitors; 4% of 1,500 active;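 further: Chinese hamster ovary cells used as mammalian cytotoxicity surrogate; viability measured as cellular ATP by luminescence; compound exposure lasted 48 h before reading; nearly all actives have a fitted effect of over 60% in size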
Giardia FBPA inh-2: confirmation of Giardia fructose-bisphosphate aldolase inhibitors. shares compounds with Giardia FBPA inh-1. purified Giardia aldolase enzyme activity, qHTS. Potency, µM (top dose mostly 57.5 µM), inactives show top-dose activity change, negative = inhibition, actives largely listed as inhibitors. 5% of 1,500 active; further: nearly all actives have a fitted effect of over 45% in size
Rabbit aldolase: blocks rabbit muscle aldolase in Giardia aldolase selectivity test; shares compounds with Giardia FBPA inh-1; Rabbit muscle FBPA enzyme inhibition, selectivity counter-screen; Potency, µM (highest dose often 57.5 µM), for the others: at the highest dose activity, negative = inhibition, actives largely listed as inhibitors; 4% of 1,500 active; AID 2794; further: nearly all actives have a fitted effect of over 60% in size
GAPDH coupling: GAPDH inhibition flagged for Giardia aldolase hits | shares compounds with Giardia FBPA inh-1 | GAPDH coupling enzyme counterscreen, biochemical, qHTS | Potency, µM (titrated, usually from 57.5 µM), for the others: at the highest dose activity change, negative = inhibition, usual class: inhibitors | 6% of 1,500 active | AID 2795; further: nearly all actives have a fitted effect of over 55% in size
An asterisk follows results filed as active; ? = inconclusive; · = not tested or not shown; [ ] = another dose, or the depositor's remark. The call rests on the fitted dose curve; in most records, active means well fitted curve in the direction sought with a large enough effect; inconclusive means small, poorly fitted or top-dose-only effect, or another doubt; inactive means no such curve, though single readings can be large; an effect the other way counts as inactive or inconclusive. Unless noted, on the % scale 0 is the no-effect control and ±100 the full control effect; potency means the concentration at half of the fitted maximal effect.

SMILES	Giardia FBPA inh-1	Cruzain noTriton	Cruzain inh Det	Giardia growth	Mammalian tox	Giardia FBPA inh-2	Rabbit aldolase	GAPDH coupling
CCCn1c2ccccc2c2nnc(SC(CC)C(=O)Nc3cc(C)on3)nc21 (stereo not drawn)	1%	-21%	-14%	·	·	·	·	·
COCc1cc(=O)[nH]c(Nc2nc3ccccc3o2)n1	10µM*	4%	8%	-11%[38.3 µM]	?	18%	-3%	?
O=C(O)CC(Cn1[nH]nnc1=S)c1ccccc1 (stereo not drawn)	16µM*	-15%	4%	66%	-9%	-12%	4%	7%
COc1ccccc1N1CCN(Cc2ccco2)CC1	-6%	-3%	5%	·	·	·	·	·
CO[C@@H]1/C=C\CC(=O)N[C@@H](C)C(=O)OC[C@@H](OC)[C@H](C)CCCC(=O)OC[C@H]1C	-2%[12.9 µM]	·	·	·	·	·	·	·
CCC(C)NC(=O)c1cc2cc3ccc(OC)cc3nc2s1 (stereo not drawn)	-19%	15%	19%	·	·	·	·	·
CCc1nnc(N/N=C/c2ccccc2F)n1N	20µM*	·	·	71%	-2%	?	-17%	-2%
Cc1cc(=O)[nH]c(SCC(=O)c2ccc(O)c(O)c2)n1	8.9µM*	·	·	?	12%	?	-27%	-4%
CC(C)CSc1nnc2c(n1)[nH]c1ccccc12	4%	-26%	-1%	·	·	·	·	·
CCOc1ccc(CCNC(=O)CCCn2nc(C)c3sc4ccccc4c3c2=O)cc1	·	?	-8%	·	·	·	·	·
CCOC(=O)N/N=C/c1ccccc1F	1%	-9%	0%	·	·	·	·	·
O=S1(=O)C2CC3C=CC2(O3)C(O)C(Cc2ccccc2)N1Cc1cccc(F)c1 (stereo not drawn)	2%	·	·	·	·	·	·	·
Cc1ccc(C)c(N2CCN(C(=O)c3cc4c(=O)n(Cc5ccccc5)ccc4nc3C)CC2)c1	·	?	-10%	·	·	·	·	·
CN(C)CC(CN(C)C)c1ccccn1	·	12%	-4%	·	·	·	·	·
CCCCN(CC)CCCNC(=O)c1cc2cc3ccc(OC)cc3nc2o1	-8%	?	?	·	·	·	·	·
COc1ccccc1N1CCN(C(C)C(=O)N2CC(C)OC(C)C2)CC1 (stereo not drawn)	5.6µM*	·	·	9%[10.4 µM]	4%	-5%	-8%	5%
CCN1CCN(C(=O)c2ccc3c(=O)n(CCC4=CCCCC4)c(=O)[nH]c3c2)CC1	6%	10%	0%	·	·	·	·	·
O=c1c2cn[nH]c2[nH]c(=S)n1-c1ccccc1	?	4%	-3%	·	·	·	·	·
N#CCCCSc1nnnn1-c1cc(C(F)(F)F)cc(C(F)(F)F)c1	1%	15%	9%	·	·	·	·	·
Nn1cnnc1N/N=C/c1ccc(F)cc1	20µM*	·	·	12%	9%	?	-11%	?
Cc1cc(C)cc(N2C(=O)CC(Sc3nnnn3-c3ccccc3)C2=O)c1 (stereo not drawn)	·	-18%	4%	·	·	·	·	·
NC(=O)c1ccc(-c2ccc(Br)cc2)o1	-1%	-10%	-4%	·	·	·	·	·
Cc1nc(NC(=S)NC(=O)c2ccccc2)sc1C	11µM*	·	·	?	?	-2%	4%	8%
COC(=O)C1=C[C@@H](C(=O)OC)[C@@H]2C3=C(C(=O)[C@@]2(C)NC(=O)c2ccccc2)[C@H](C)[C@@H]2C(=O)N(c4ccccc4)C(=O)[C@@H]2[C@@H]3C1	-1%	·	·	·	·	·	·	·
COc1ccc(C2c3c(ccc4ccccc34)Oc3ncn4nc(-c5ccco5)nc4c32)cc1 (stereo not drawn)	3%	?	2%	·	·	·	·	·
SMILES	Giardia FBPA inh-1	Cruzain noTriton	Cruzain inh Det	Giardia growth	Mammalian tox	Giardia FBPA inh-2	Rabbit aldolase	GAPDH coupling
O=C(c1cccc(F)c1)N1CCN(Cc2cccc(Br)c2)CC1	14µM*	·	·	5%	1%	9%	7%	8%
CCCCCCCCCCCCC(=O)N1CCCC[C@H]1CNC(=O)[C@@H](N)CCCCN	9%	14%	-3%	·	·	·	·	·
CC(=O)c1ccc(NC(=O)CCc2c(C)nn(-c3ccc4nncn4n3)c2C)cc1	·	-9%	-1%	·	·	·	·	·
COC(=O)Cc1[nH]n(-c2nc3ccccc3s2)c(=O)c1C(C)=Nc1ccc(C)cc1	-9%	·	·	·	·	·	·	·
CCc1oc(C(=O)O)cc1CN(CC)CC	-10%	2%	0%	·	·	·	·	·
CN1c2ccccc2C(=O)N2CCc3c([nH]c4ccccc34)C21 (stereo not drawn)	2%	·	·	·	·	·	·	·
